Values quoted from earlier work, collected in PubChem BioAssay AID977611.
The whole screen tested about 3,900 compounds, of which about 3,900 (100%) were called active. No cut-off is given here; in the data, nearly all actives have Kd up to about 4200 µM. The set was probably picked from earlier hits. Some of the results follow. Numbered stars: 1 amine (or outer) side, 2 acyl side, 3 side chain; on linkers, the order of the positions; unused ones are H or OH. Bridge positions count the residues as written; N and C are the ends. Where a SMILES comes first, the peptide text is derived from it. Non-standard residues stand in square brackets, D forms with d. Square brackets hold non-standard residues; d marks the D form. Residues, ends and D or L forms follow the SMILES beside them. Peptide text beside a SMILES is read from it. [ ]: non-standard residue; d: D form. Orn(CH(NH2)2) = NC(N)NCCC[C@H](N)C(=O)O; Cha = N[C@@H](CC1CCCCC1)C(=O)O; Orn = NCCC[C@H](N)C(=O)O; X1 = O=C(C[*:1])[*:2]; Aib = CC(C)(N)C(=O)O

Assay: PubChem AID 977611
Settings: PDB protein-ligand complexes, literature Kd

CCCCCCCCNc1cc(-c2ccc(OC)cc2)nc(N)n1
Kd (protein: Acetylcholine-binding protein AChBP, PDB entry 4qaa): 0.36 µM (active)

O=c1ccn([C@H]2C[C@H](O)[C@@H](CO[P+](O)(O)N[P+](O)(O)O[P+](O)(O)O)O2)c(=O)[nH]1
Kd (protein: DUTPase, PDB entry 4gv8): 0.32 µM (active)

O=c1ccn([C@@H]2O[C@H](CO[P+](O)(O)O)[C@@H](O)[C@H]2O)c(=O)[nH]1
Kd (protein: Orotidine 5'-phosphate decarboxylase, PDB entry 3w07): 420 µM (active)

O=c1ccn([C@@H]2O[C@H](CO[P+](O)(O)N[P+](O)(O)O[P+](O)(O)O)[C@@H](O)[C@H]2O)c(=O)[nH]1
Kd (protein: Poly(A) RNA polymerase protein cid1, PDB entry 4nkt): 1.08 µM (active)

C[C@H]1O[C@@H](n2ccc(=O)[nH]c2=O)[C@H](O)[C@@H]1O
Kd (protein: GLUCOSYL-3-PHOSPHOGLYCERATE SYNTHASE (GpgS), PDB entry 4de7): 16 µM (active)

O=[N+]([O-])c1ccc2c(ccn2[C@H]2C[C@H](O)[C@@H](CO[P+](O)(O)O[P+](O)(O)O[P+](O)(O)O)O2)c1
Kd (protein: Ribonucleoside-diphosphate reductase large chain 1, PDB entry 3rsr): 44 µM (active)

CC[C@H](C)[C@H](NC(=O)[C@H](Cc1ccc(O)cc1)NC(=O)[C@H](Cc1c[nH]c2ccccc12)NC(=O)[C@H](CC(C)C)NC(=O)[C@H](Cc1c[nH]c2ccccc12)NC(=O)[C@H](CC(N)=O)NC(=O)[C@@H](NC(=O)[C@@H](NC(=O)[C@H](CC(=O)O)NC(=O)[C@H](Cc1ccccc1)NC(=O)[C@H](Cc1c[nH]c2ccccc12)NC(=O)[C@@H](N)CC(N)=O)[C@@H](C)CC)[C@@H](C)O)C(=O)N[C@@H](CCCCN)C(=O)N[C@@H](CCCCN)C(=O)N[C@@H](CCCCN)C(=O)N[C@@H](CCCCN)C(=O)O
Kd (protein: human fab 4e10, PDB entry 2fx7): 0.02 µM (active)

H-KIIDTGGGFIL-OH
Kd (protein: DNA excision repair protein ERCC-1, PDB entry 2jnw): 0.78 µM (active)

H-EDDDIKQLAAWAT-OH
Kd (protein: Programmed cell death 6-interacting protein, PDB entry 3c3r): 41 µM (active)

H-TKIDWNKIA-OH
Kd (protein: Protein S100-B, PDB entry 3iqq): 2.9 µM (active)

CC[C@H](C)[C@H](NC(=O)[C@H](Cc1ccccc1)NC(=O)[C@H](C)N)C(=O)N[C@H](C(=O)N[C@@H](Cc1c[nH]c2ccccc12)C(=O)N[C@@H](CC(C)C)C(=O)N[C@@H](C)C(=O)N[C@@H](CCCNC(N)N)C(=O)N[C@@H](CCCNC(N)N)C(=O)N[C@@H](CC(C)C)C(=O)N[C@@H](CCCCN)C(=O)N[C@@H](CCCCN)C(=O)NCC(=O)N[C@@H](CCCCN)C(=O)N[C@@H](CCCCN)C(=O)O)[C@@H](C)CC (H-AFIIWLA[Orn(CH(NH2)2)][Orn(CH(NH2)2)]LKKGKK-OH)
Kd (protein: Calmodulin, PDB entry 2lgf): 2.7 µM (active)

H-DEEALKQLAEWVS-OH
Kd (protein: Programmed cell death 6-interacting protein, PDB entry 3c3o): 44 µM (active)

CC[C@H](C)[C@H](NC(=O)[C@H](Cc1c[nH]c2ccccc12)NC(=O)[C@H](CC(=O)O)NC(=O)[C@H](CCC(=O)O)NC(=O)[C@H](CC(C)C)NC(=O)[C@@H](N)Cc1ccc(O)cc1)C(=O)N[C@@H](CCCCN)C(=O)N[C@@H](Cc1ccc(O)cc1)C(=O)N[C@@H](CC(N)=O)C(=O)N[C@@H](CC(N)=O)C(=O)N[C@H](C=O)CCC(N)=O (H-YLEDWIKYNNQ-aldehyde)
Kd (protein: FAB F22-4, PDB entry 3ggw): 2.9 µM (active)

CC(C)C[C@H](NC(=O)[C@H](Cc1ccc(O)cc1)NC(=O)[C@@H](CCCCN)NC(=O)[C@@H](CO)NC(=O)[C@H](Cc1ccccc1)NC(=O)[C@H](CC1CCCCC1)NC(=O)[C@H](CC(=O)O)NC(=O)[C@H](CO)NC(=O)[C@@H](N)CCCCN)C(=O)N[C@@H](Cc1c[nH]c2ccccc12)C(=O)N[C@@H](CO)C(=O)N[C@@H](CO)C(=O)N[C@@H](CCCCN)C(=O)O (H-KSD[Cha]F[dS][dK]YLWSSK-OH)
Kd (protein: human Urokinase plasminogen activator surface receptor(uPAR/CD87), PDB entry 1ywh): 0.0164 µM (active)

CC[C@H](C)[C@@H]1NC(=O)[C@@H](NC(=O)[C@H](Cc2ccccc2)NC(=O)[C@H](Cc2c[nH]c3ccccc23)NC(=O)[C@@H](N)CC(N)=O)CSCC(=O)NCCC[C@@H](C(=O)N[C@@H](Cc2c[nH]c3ccccc23)C(=O)N[C@@H](CC(C)C)C(=O)N[C@@H](Cc2c[nH]c3ccccc23)C(=O)N[C@@H](CCCCN)C(=O)N[C@@H](CCCCN)C(=O)N[C@@H](CCCCN)C(=O)N[C@@H](CCCCN)C(=O)O)NC(=O)[C@H]([C@@H](C)O)NC1=O (H-NWFCIT[Orn]WLWKKKK-OH; linker 4-7 via X1)
Kd (protein: human fab 4e10, PDB entry 2fx9): 0.017 µM (active)

CC[C@H](C)[C@H](NC(=O)[C@H](CCC(=O)O)NC(=O)[C@H](CC(N)=O)NC(=O)[C@H](CCC(=O)O)NC(=O)[C@@H](NC(=O)[C@H](Cc1c[nH]c2ccccc12)NC(=O)CNC(=O)[C@H](CO)NC(=O)[C@H](CCC(=O)O)NC(=O)[C@H](CCCCN)NC(=O)[C@H](CO)NC(=O)[C@H](CCCNC(N)N)NC(=O)CN)C(C)C)C(=O)N[C@@H](Cc1ccc(O)cc1)C(=O)N[C@@H](Cc1ccc(O)cc1)C(=O)O (H-G[Orn(CH(NH2)2)]SKESGWVENEIYY-OH)
Kd (protein: Talin-1, PDB entry 2k00): 24 µM (active)

CC[C@H](C)[C@H](NC(=O)[C@H](CC(=O)O)NC(=O)[C@H](Cc1ccccc1)NC(=O)[C@H](CCCNC(N)N)NC(=O)[C@H](CC(C)C)NC(=O)[C@H](CCCCN)NC(=O)[C@@H](N)CCCCN)C(=O)O (H-KKL[Orn(CH(NH2)2)]FDI-OH)
Kd (protein: Serine/threonine-protein phosphatase PP1-alpha catalytic subunit, PDB entry 3n5u): 1.2 µM (active)

CC(C)C[C@H](NC(=O)[C@@H](NC(=O)CNC(=O)[C@H](Cc1ccc(O)cc1)NC(=O)[C@@H](NC(=O)CNC(=O)[C@@H](NC(=O)[C@H](CCCNC(N)N)NC(=O)[C@H](CCCNC(N)N)NC(=O)[C@H](C)N)[C@@H](C)O)[C@@H](C)O)C(C)C)C(=O)N[C@@H](C)C(=O)N[C@@H](C)C(=O)N[C@@H](Cc1c[nH]c2ccccc12)C(=O)N[C@@H](C)C(=O)N[C@@H](C)C(=O)N[C@@H](C)C(=O)O (H-A[Orn(CH(NH2)2)][Orn(CH(NH2)2)]TGTYGVLAAWAAA-OH)
Kd (protein: mouse radixin FERM domain, PDB entry 1j19): 0.0164 µM (active)

H-TWIENKLYGM-OH
Kd (protein: Dock 1 PTB domain, PDB entry 1uef): 3.2 µM (active)

CC[C@H](C)[C@H](NC(=O)[C@H](CC(=O)O)NC(=O)[C@H](Cc1ccccc1)NC(=O)[C@H](Cc1c[nH]c2ccccc12)NC(=O)[C@@H](N)CC(N)=O)C(=O)N[C@H](C(=O)N[C@@H](CC(N)=O)C(=O)NC(C)(C)C(=O)N[C@@H](CC(C)C)C(=O)N[C@@H](Cc1c[nH]c2ccccc12)C(=O)N[C@@H](CCCNC(N)N)C(=O)N[C@@H](CCCNC(N)N)C(=O)O)[C@@H](C)O (H-NWFDITN[Aib]LW[Orn(CH(NH2)2)][Orn(CH(NH2)2)]-OH)
Kd (protein: human fab 4e10, PDB entry 2fx8): 0.302 µM (active)

H-KEEEDDDMKELENWAGSM-OH
Kd (protein: Programmed cell death 6-interacting protein, PDB entry 3c3q): 48 µM (active)

CC[C@H](C)[C@H](NC(=O)[C@H](CC(C)C)NC(=O)[C@H](CCC(=O)O)NC(=O)[C@H](CCCNC(N)N)NC(=O)[C@H](CCCCN)NC(=O)[C@@H](N)CCCCN)C(=O)N[C@@H](CCC(=O)O)C(=O)N[C@@H](CO)C(=O)N[C@@H](CCCCN)C(=O)N[C@@H](Cc1c[nH]c2ccccc12)C(=O)N[C@@H](Cc1cnc[nH]1)C(=O)N[C@@H](CCCNC(N)N)C(=O)N[C@@H](CC(C)C)C(=O)N[C@@H](CC(C)C)C(=O)N[C@@H](Cc1ccccc1)C(=O)N[C@@H](Cc1cnc[nH]1)C(=O)N[C@@H](CC(=O)O)C(=O)N[C@@H](CCCCN)C(=O)N[C@@H](CCCCN)C(=O)O (H-KK[Orn(CH(NH2)2)]ELIESKWH[Orn(CH(NH2)2)]LLFHDKK-OH)
Kd (protein: Chlamydomonas reinhardtii caltractin (CRC-C), PDB entry 1oqp): 0.05 µM (active)

H-QLAWFDTDL-OH
Kd (protein: Tax-interacting protein-1 (TIP-1), PDB entry 3diw): 0.19 µM (active)

CC[C@H](C)[C@H](NC(=O)[C@H](CC(=O)O)NC(=O)[C@H](Cc1c[nH]c2ccccc12)NC(=O)[C@H](Cc1ccccc1)NC(=O)[C@H](CCCCN)NC(=O)[C@H](CC(C)C)NC(=O)[C@@H](NC(=O)[C@H](Cc1ccccc1)NC(=O)[C@@H](N)CC(N)=O)[C@@H](C)O)C(=O)N[C@@H](Cc1ccccc1)C(=O)N[C@@H](CCCNC(N)N)C(=O)N[C@@H](CCCCN)C(=O)O (H-NFTLKFWDIF[Orn(CH(NH2)2)]K-OH)
Kd (protein: Chaperone surA-P1, PDB entry 2pv2): 1.23 µM (active)

H-NFTLKFWDIF-OH
Kd (protein: Chaperone surA(P2), PDB entry 2pv3): 5.57 µM (active)

NCc1cccc(N2CCCC2)c1
Kd (protein: CATIONIC TRYPSIN, PDB entry 4abh): 71 µM (active)

NCc1cccc(-n2cccc2)c1
Kd (protein: CATIONIC TRYPSIN, PDB entry 4abd): 40 µM (active)

NCc1cccc(-n2cccn2)c1
Kd (protein: CATIONIC TRYPSIN, PDB entry 4abe): 400 µM (active)

NCc1ccccc1-n1cccn1
Kd (protein: INTEGRASE, PDB entry 4ahv): 15000 µM (active)

O[P+](O)(O)O[C@@H]1C(OCc2ccccc2)[C@H](O[P+](O)(O)O)[C@@H](O[P+](O)(O)O)C(OCc2ccccc2)[C@H]1O[P+](O)(O)O (some centres not stated)
Kd (protein: Inositol hexakisphosphate and diphosphoinositol-pentakisphosphate kinase 2 PPIP5K2, PDB entry 4nzo): 0.17 µM (active)

C[C@H]1O[C@H](O)[C@@H](O)[C@@H](O)[C@@H]1O
Kd (protein: Pyocin L1, PDB entry 4led): 5000 µM (active)

C[C@@H]1O[C@@H](O)[C@H](O)[C@H](O)[C@H]1O
Kd (protein: Putative rhamnosidase, PDB entry 3w5n): 135 µM (active)

O=S(=O)(Nc1nc2ccc(Cl)cc2s1)c1cc2ccccc2s1
Kd (protein: 3-phosphoinositide-dependent protein kinase 1 PDK1, PDB entry 4rqv): 9 µM (active)

H-DEEGGGEEDQDFDLSQLH-OH
Kd (protein: p120 catenin isoform 4A delta 1 (deletion, residues 613-643), PDB entry 3l6x): 40 µM (active)

CC(C)C[C@H](NC(=O)[C@@H](N)CC(=O)O)C(=O)N[C@@H](Cc1ccccc1)C(=O)O (H-Asp-Leu-Phe-OH)
Kd (protein: DNA polymerase III subunit beta, PDB entry 4k3m): 281 µM (active)

H-DLLDSLGF-OH
Kd (protein: Chemotaxis protein cheY, PDB entry 2pmc): 64.7 µM (active)

H-SFGDGFADF-OH
Kd (protein: AP-2 complex subunit ?-2, PDB entry 2iv9): 46 µM (active)

H-SGFSF-OH
Kd (protein: Ras GTPase-activating protein-binding protein 1, PDB entry 4fcm): 115 µM (active)

H-LAPPKPPLPE-OH
Kd (protein: The second SH3 domain from CAP/Ponsin, SH3b, PDB entry 4ln2): 248 µM (active)

H-APPPRPPPPE-OH
Kd (protein: The first SH3 domain from CAP/Ponsin, SH3a, PDB entry 4lnp): 214 µM (active)

CC(C)C[C@H](NC(=O)[C@@H]1CCCN1C(=O)[C@@H]1CCCN1C(=O)[C@H](CC(C)C)NC(=O)[C@@H]1CCCN1C(=O)[C@H](CCCNC(N)N)NC(=O)[C@@H](N)CCCCN)C(=O)N1CCC[C@H]1C(=O)N[C@@H](CO)C(=O)O (H-K[Orn(CH(NH2)2)]PLPPLPS-OH)
Kd (protein: phosphatidylinositol 3-kinase (PI3K) SH3 domain, PDB entry 3i5r): 40 µM (active)

CC(C)CCCCCCC(=O)N[C@H]1[C@H](Oc2c3cc4cc2Oc2ccc(cc2Cl)C[C@H]2NC(=O)[C@H](N)c5ccc(O)c(c5)Oc5cc(O)cc(c5)[C@H](NC2=O)C(=O)N[C@H]4C(=O)N[C@H]2C(=O)N[C@H](C(=O)N[C@H](C(=O)O)c4cc(O)cc(O)c4-c4cc2ccc4O)[C@H](O)c2ccc(cc2)O3)O[C@H](CO)[C@@H](O)[C@@H]1O
Kd (protein: Maltose-binding periplasmic protein, C-terminal fused by Cys-Lys-D-Ala-D-Ala, PDB entry 3vfj): 0.091 µM (active)
